This is a sample that favours compounds with a hit; in the whole collection about 0.47% have one here.
AID inh = Primary qHTS assay for inhibitors of Activation Induced Cytidine Deaminase (AID): AID signal. Single-stranded DNA cytosine deaminase (Homo sapiens), Q9GZX7. AID deamination FRET fluorescence, UDG-coupled, 4 h. Potency, µM (titrated, usually from 115 µM), most hits filed as inhibitors. 91,000 tested, 0.32% active. AID 1347428, 2020; further: nearly all actives have a fitted effect of over 25% in size
Target sequence (Q9GZX7 whole entry, looked up): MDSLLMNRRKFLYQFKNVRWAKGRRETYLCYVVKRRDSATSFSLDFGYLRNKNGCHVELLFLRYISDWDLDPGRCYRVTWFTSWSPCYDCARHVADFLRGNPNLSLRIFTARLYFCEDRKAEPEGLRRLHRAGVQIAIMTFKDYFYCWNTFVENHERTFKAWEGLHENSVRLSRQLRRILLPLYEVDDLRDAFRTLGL
UDG counterscr = Primary qHTS assay for inhibitors of Activation Induced Cytidine Deaminase (AID): UDG Counterscreen signal; Uracil-DNA glycosylase; FRET deamination/UDG coupled assay, UDG read, 4 h; Potency, µM (series often up to 115 µM), hits mostly inhibitors; 91,000 tested, 0.14% active; AID 1347430, 2020; further: nearly all actives have a fitted effect of over 65% in size
A number is an active result; . = inactive; ? = inconclusive. The call rests on the fitted dose curve; in most records, active means well fitted curve in the direction sought with a large enough effect; inconclusive means small, poorly fitted or top-dose-only effect, or another doubt; inactive means no such curve, though single readings can be large; an effect the other way counts as inactive or inconclusive.

SMILES | AID inh | UDG counterscr
C#CCNC(=O)c1sc(C(C)C)nc1C | . | .
N#CCc1ccccc1C(=O)OCC(=O)N1CCN(c2ccccc2)CC1 | . | .
CCOC(=O)C(NC(=O)COc1c(C)cc(C)cc1C)C(=O)OCC | . | .
Cc1cccc(Cn2c(-c3ccccc3)nc3ccccc32)c1 | ? | .
CC1Sc2ccc(S(=O)(=O)CCC(=O)NCCC3=CCCCC3)cc2NC1=O (stereo unspecified) | . | .
Cc1ccc(S(=O)(=O)N2CCn3cccc3C2c2ccccc2)cc1 (stereo unspecified) | . | 89.1µM
O=C(c1cccn2c(=O)c3cc(Cl)ccc3nc12)N1CCN(c2ccccc2F)CC1 | . | 79.4µM
CCc1cccc(NC(=O)C2CCN(S(=O)(=O)c3cccc(-c4noc(C)n4)c3)CC2)c1 | . | 79µM
Cc1ccc(C)c(N2CCN(C(=O)c3cccn4c(=O)c5ccccc5nc34)CC2)c1 | . | .
COc1ccc(OC)c(C2C(C(=O)Nc3ccccc3OC)=C(C)Nc3c(C(=O)Nc4ccc(F)cc4)cnn32)c1 (stereo unspecified) | 17.8µM | .
CCc1ccc(/C=C2\Oc3cc(OS(=O)(=O)c4ccc(OC)cc4)ccc3C2=O)cc1 | . | .
O=C(O)CCC(=O)N1N=C(c2ccc3c(c2)OCO3)CC1c1ccccc1 (stereo unspecified) | . | .
Cc1ccccc1Cc1c(C)nc2nc(SCC(=O)NCCc3ccc(Cl)cc3)nn2c1C | ? | .
COc1ccc(OC)c(C2C(C(=O)Nc3ccc(C)cc3C)=C(C)Nc3c(C(=O)Nc4ccc(F)cc4)cnn32)c1 (stereo unspecified) | ? | .
Cc1cc(-n2c(C)nc3ccccc3c2=O)ccc1NC(=O)c1ccccc1[N+](=O)[O-] | . | .
CCOc1ccc(NC(=O)CN(c2ccccc2OCC)S(=O)(=O)c2ccccc2)cc1 | ? | .
COc1ccccc1C(=O)Nc1ccc(NC(=O)c2cccs2)cc1 | ? | .
Cc1ccc(Nc2c(-c3c[nH]c4ccccc34)nc3cc(C)ccn23)cc1 | ? | 79µM
CCN(CC)S(=O)(=O)c1cccc(NS(=O)(=O)c2ccc(C)cc2)c1 | . | .
CCN(CC)S(=O)(=O)c1cc(-c2nnc(Nc3ccc(OC)c(C(N)=O)c3)c3ccccc23)ccc1C | 35µM | ?
NC(=S)N/N=C/c1ccc(Cl)cc1Cl | . | .
Cc1ccc(-c2nnc(Nc3ccc(Cl)c(Cl)c3)c3ccccc23)cc1S(=O)(=O)N(C)C | . | .
COc1ccc(-c2nn(-c3ccccc3)cc2C2NC(=O)NC(C)=C2C(=O)OC(C)C)cc1OC (stereo unspecified) | ? | .
COc1cccc(NC(=O)CCN2CCN(c3ccccc3)CC2)c1 | . | .
Cc1nc2nc(SCC(=O)NCCc3ccc(Cl)cc3)nn2c(C)c1Cc1ccccc1Cl | 35µM | .
SMILES | AID inh | UDG counterscr
Cn1cc(/C=C/C(=O)N2CCCC(C(F)(F)F)C2)c(=O)n(C)c1=O (stereo unspecified) | . | .
Cc1cccc(N2CCN(C(=O)CCS(=O)(=O)c3ccc4c(c3)CC(=O)N4C)CC2C)c1 (stereo unspecified) | . | 79.4µM
CCCC(=O)N1CC(=O)Nc2ccc(Cl)cc2C1c1ccc(F)cc1 (stereo unspecified) | . | .
CCCCC1CCC(C(=O)N2CC(=O)Nc3ccc(F)cc3C2c2ccc(F)cc2)CC1 (stereo unspecified) | 35µM | .
COc1ccc(C2=NC(c3ccncc3)=Nc3ccc(OC)cc3N2)cc1 | . | .
Cc1cc2c(C(C)C)c(O)c(O)c(C=O)c2c(O)c1-c1c(C)cc2c(C(C)C)c(O)c(O)c(C=O)c2c1O | 79µM | .
Cc1cc2ncn(-c3ccc([N+](=O)[O-])cc3Cl)c2cc1C | . | .
CC(=O)N1CCN(c2ncnc3c2c(-c2ccccc2)cn3-c2cccc(C)c2)CC1 | ? | 79µM
O=C(Cn1nc(Cc2cccnc2)c2ccccc2c1=O)N1CCN(c2ccc(F)cc2)CC1 | . | .
COc1ccc(OCc2nc3ccccc3n2Cc2ccc(C(C)(C)C)cc2)cc1 | ? | .
Cc1ccc(-c2cc(C(=O)O)c3ccccc3n2)cc1 | . | .
Cc1nc2nc(NC(=O)c3ccc(C(C)(C)C)cc3)[nH]n2c(=O)c1Cl | 31.6µM | .
O=C(Cn1c(=O)n(Cc2ccc(F)cc2)c(=O)c2ccccc21)Nc1ccc(F)cc1 | . | .
Cc1cccc(C)c1OCCCCn1c(C2CC(=O)N(c3ccc(F)cc3)C2)nc2ccccc21 (stereo unspecified) | ? | 79µM
O=S(=O)(NCCO)c1ccc(Cl)c2ccccc12 | . | .
Cn1cccc1/C=C(\C#N)c1ccc(Cl)cc1Cl | . | .
COc1ccc(C(=O)Nc2nc3nc(C)c(Cl)c(=O)n3[nH]2)cc1 | . | .
N#Cc1ccc(OCC(=O)NOCc2ccccc2)cc1 | . | .
CC(C)c1ccc(Nc2ncnc3onc(-c4ccc(F)cc4)c23)cc1 | ? | 89µM
Cc1ccc(N(CC(=O)N2CCC(C(N)=O)CC2)S(=O)(=O)c2ccc(Cl)cc2)cc1C | . | .
COc1ccc(C(=O)Nc2ccc(NC(=O)c3cccs3)cc2)cc1OC | 63.1µM | .
COc1ccc(CNC(C)c2ccccc2)cc1 (stereo unspecified) | . | .
Cc1cc(C)c(CNCCS(=O)(=O)c2ccccc2)c(C)c1 | . | .
CCc1nn2c(=O)cc(COC(=O)c3ccc(NC(=O)C4CCCCC4)cc3)nc2s1 | . | .
Fc1ccccc1Cn1c(-c2ccccc2)nc2ccccc21 | 45µM | ?
SMILES | AID inh | UDG counterscr
COc1cc(/C=C(\C#N)C(=O)Nc2nnc(C(F)(F)F)s2)ccc1OCc1ccc(C(F)(F)F)cc1C(F)(F)F | 50.1µM | .
Cc1noc2ncnc(Nc3ccc(F)cc3)c12 | . | .
COc1ccc(OCCn2c(C3CC(=O)N(c4ccc(F)cc4)C3)nc3ccccc32)cc1 (stereo unspecified) | ? | .
O=C1c2ccccc2C(=O)C1(c1ccccc1)N1CCN(c2cccc(Cl)c2)CC1 | . | .
Cc1cccc(OCC(=O)Nc2ccc3c(c2)nc(CCn2nc(C)cc2C)n3C)c1 | . | .
OCCNC(=S)Nc1ccc(Br)cc1 | . | .
CCc1ccc2c(c1)NC(c1ccc(OC)cc1)=NC(c1ccncc1)=N2 | ? | 89µM
COc1ccccc1C(=O)Nc1ccc2nc(N3CCC(C)CC3)cc(C)c2c1 | ? | .
CCCCN(CCCC)CCNC(=O)c1cn(CC)c2ccc(S(=O)(=O)N3CCc4ccccc4C3)cc2c1=O | 28.2µM | ?
Cc1cccc(C)c1NC(=O)COC(=O)CSc1ccc2ccccc2c1 | . | .
Cc1cccc(NC(=O)CCN2CCN(Cc3cccc4ccccc34)CC2)c1 | ? | 79µM
C=CCSc1ccccc1NS(=O)(=O)c1ccc(S(=O)(=O)N(CC)CC)cc1 | . | .
CN1C(=O)Cc2cc(S(=O)(=O)CCC(=O)N3CCN(c4ccccc4F)CC3)ccc21 | . | ?
COc1ccc(S(=O)(=O)N2CCn3cccc3C2c2ccccc2)cc1 (stereo unspecified) | . | ?
Cc1nc(-c2cccc(S(=O)(=O)N3CCC(C(=O)NCc4ccccc4Cl)CC3)c2)no1 | . | ?
Cc1ccc(C)c(N2CCN(C(=O)Cn3nc(Cc4cccnc4)c4ccccc4c3=O)CC2)c1 | 71µM | .
Cc1nn2c(=O)cc(COC(=O)c3ccc(NC(=O)C4CCCCC4)cc3)nc2s1 | 45µM | .
CC1(C)CS(=O)(=O)N(c2ccc(C(=O)Nc3ccc4c(c3)OCO4)cc2)C1=O | . | .
CCOc1ccccc1OCCCCn1c(-c2ccc(Cl)cc2)nc2ccccc2c1=O | 31.6µM | .
